Compound activity from PubChem BioAssay.
PAX8 reporter: inhibitors of PAX8 transcriptional activity in RMG-I cells; AID 652154; RMG-I TPO-luciferase reporter, SteadyGlo, 24 h; actives 1.2% (n = 360,000); inhibition, % at 12.6 µM;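 active means mean replicate inhibition at least 60% with every replicate also reaching 60%; inconclusive means only one of the two criteria is met; inactive means mean below 60% and not all replicates reaching 60%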;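 further: luciferase light reporting Pax8 driven TPO promoter activity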
TRPM1 prom inh: MITF TRPM1 promoter inhibition in SK-MEL-5 cells. inhibition, % at 12.5 µM. AID 488899. actives 0.83% (n = 330,000). SK-MEL-5 TRPM1 promoter luciferase, 24 h;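 active means mean inhibition across replicates of 60% or more, whatever share of single replicates reaches that level; inconclusive means some that reach 60%, reason not given; inactive means mean inhibition across replicates below 60%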
EBV LMP1 NFkB: Epstein-Barr LMP1 NF-kappaB reporter inhibition; LMP1-induced NF-kappaB luciferase reporter cells, luminescence; inhibition, % at 12.5 µM; actives 0.69% (n = 350,000); AID 504558; in the data active means inhibition above about 41%; inconclusive means no clear call, values can overlap the other calls
PGC1a acetyl inh: PGC1a acetylation modulation, inhibitor mode; U2OS PGC1a acetylation, AlphaScreen anti-acetyl-lysine; with virally co-expressed GCN5 acetyltransferase; inhibition, % at 15.6 µM; actives 0.17% (n = 350,000); AID 651687;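 active means every replicate shows inhibition of at least 40%; inconclusive means mean inhibition at least 40% but some replicate below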
EWS-Fli inh: blocks EWS/Fli oncoprotein-driven transcription; inhibition, % at 12.6 µM; A673 NR0B1-luciferase reporter, viability-normalised; actives 0.67% (n = 350,000);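 active means mean inhibition of at least 50% after viability correction, with every replicate also passing that limit; inconclusive means mean reaches 50% but only one of two replicates passes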;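 further: firefly luciferase signal divided by Alamar Blue viability fluorescence both relative to DMSO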
LGR2 inh: inhibitors of bursicon-induced Drosophila LGR2 receptor cAMP signaling | HEK293 LGR2, CRE-luciferase, bursicon-stimulated, 4 h | actives 0.35% (n = 380,000) | inhibition, % at 9.99 µM;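 active means drop in luminescence signal, shown as inhibition above about 50% in the replicate tests, limit read from the data, passing the limit was not always enough; inconclusive means probably only some replicates passing the limit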;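 further: agonist challenge used bursicon conditioned medium at about half maximal strength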
A number is an active result. Compounds with a hit are over-represented: about 2.2% of the library has one in this group of screens.

Results for CCN1C[C@]2(C)CC[C@H](O)[C@]34C1[C@H](C[C@H]23)[C@@]1(O)C[C@H](OC)[C@H]2C[C@@H]4[C@@H]1C2O (stereo partly drawn) ?
PAX8 reporter: inactive; TRPM1 prom inh: inactive; EBV LMP1 NFkB: 90; EWS-Fli inh: inactive; LGR2 inh: inactive

Results for Cc1ccc(-c2cc(-c3ccc(C)cc3)[n+](-c3ccc(C(=O)O)cc3)c(-c3ccc(C)cc3)c2)cc1 ?
PAX8 reporter: inactive; TRPM1 prom inh: inactive; EBV LMP1 NFkB: inactive; PGC1a acetyl inh: inactive; EWS-Fli inh: inactive; LGR2 inh: inactive

What do the screens show for `CNc1cc(Cl)c2nonc2c1[N+](=O)[O-]`?
PAX8 reporter: inconclusive; TRPM1 prom inh: 96; EBV LMP1 NFkB: inactive; PGC1a acetyl inh: 68; EWS-Fli inh: inactive; LGR2 inh: 104

How did COc1ccc2c(c1OC)CN1CCc3cc4c(cc3C1C2)OCO4 (stereo not drawn) do in these assays?
PAX8 reporter: inactive; TRPM1 prom inh: inactive; EBV LMP1 NFkB: inactive; PGC1a acetyl inh: inactive; EWS-Fli inh: inactive; LGR2 inh: inactive

Results for Cc1ccc(C[n+]2c(-c3ccc(C)cc3)cc(-c3ccc(C)cc3)cc2-c2ccc(C)cc2)cc1 ?
TRPM1 prom inh: 96; EBV LMP1 NFkB: inconclusive; PGC1a acetyl inh: 67

Results for COc1cc2c(ccc3c4cc(OC)c(OC)cc4c[n+](C)c23)cc1O ?
PAX8 reporter: 75; TRPM1 prom inh: inactive; EBV LMP1 NFkB: inactive; PGC1a acetyl inh: inactive; EWS-Fli inh: inactive; LGR2 inh: inactive

Results for O=C(Cc1ccncc1)N1CCCCN2[C@H](C1)[C@@H](c1ccc(C#CC3(O)CCCC3)cc1)[C@@H]2CO ?
PAX8 reporter: inactive; PGC1a acetyl inh: inactive; LGR2 inh: inactive

Results for CN1C(=O)NC(=O)/C(=C\C=C\c2ccccc2[N+](=O)[O-])C1=O ?
PAX8 reporter: inactive; EWS-Fli inh: 67; LGR2 inh: inactive

How did CC(C)C[C@H](NC(=O)[C@@H]1CCCN1C(=O)[C@@H](N)Cc1ccc(O)cc1)C(=O)NCC(N)=O do in these assays?
PAX8 reporter: inactive; TRPM1 prom inh: inactive; EBV LMP1 NFkB: 66; PGC1a acetyl inh: inactive; EWS-Fli inh: inactive; LGR2 inh: inactive

How did COc1ccc(-[n+]2c(-c3ccccc3)cc(-c3ccc(C)cc3)cc2-c2ccccc2)cc1 do in these assays?
PAX8 reporter: 106; TRPM1 prom inh: 74; EBV LMP1 NFkB: inactive; EWS-Fli inh: inactive; LGR2 inh: inactive

How did C=C1C2C[C@@]3([C@@H]1O)[C@@H](C[C@@H]2O)[C@@]12C4[C@@H]3C[C@@H]1[C@@](C)(CC[C@@H]2O)CN4CC do in these assays?
PAX8 reporter: inactive; TRPM1 prom inh: inactive; EBV LMP1 NFkB: inactive; PGC1a acetyl inh: inactive; EWS-Fli inh: inactive; LGR2 inh: inactive

Results for O=C(O)c1ccc(-[n+]2c(-c3ccccc3)cc(-c3ccccc3)cc2-c2ccccc2)cc1 ?
PAX8 reporter: inactive; TRPM1 prom inh: inactive; EBV LMP1 NFkB: inactive; PGC1a acetyl inh: inactive; EWS-Fli inh: inactive; LGR2 inh: inactive

How did Oc1c(Br)cc(-c2ccccc2)cc1Br do in these assays?
PAX8 reporter: inactive; TRPM1 prom inh: inactive; EBV LMP1 NFkB: inactive; PGC1a acetyl inh: inactive; EWS-Fli inh: inactive; LGR2 inh: inactive

Results for CNc1ccc2nc3ccccc3[n+](C)c2c1 ?
PAX8 reporter: 65; TRPM1 prom inh: 72; EBV LMP1 NFkB: inactive; EWS-Fli inh: inactive; LGR2 inh: inactive

How did COc1ccc(Oc2cc(NC(=O)c3nn(C)cc3[N+](=O)[O-])cc([N+](=O)[O-])c2)cc1 do in these assays?
TRPM1 prom inh: 81; EBV LMP1 NFkB: inactive; PGC1a acetyl inh: 78; EWS-Fli inh: inactive; LGR2 inh: inactive

Results for C=Cc1cc(OC)c2c(c1)c(=O)oc1c2cc(OC)c2c(O)ccc(C3OC(C)C(O)C(C)(O)C3O)c21 (stereo not drawn) ?
PAX8 reporter: 89; TRPM1 prom inh: 78; EBV LMP1 NFkB: 88; PGC1a acetyl inh: inactive; EWS-Fli inh: inactive

How did COC(=O)[C@H]1[C@H](CO)[C@H]2Cn3c(cccc3=O)[C@@H]1N2CCc1ccccc1 do in these assays?
EWS-Fli inh: inactive; LGR2 inh: inactive

How did O=C(c1ccccc1)C(CN1CCCC1)c1ccccc1 (stereo not drawn) do in these assays?
PAX8 reporter: 100; EBV LMP1 NFkB: 73; LGR2 inh: inconclusive

How did NC(=Nc1ccccc1)NN=Cc1c[nH]c2ccccc12 do in these assays?
PAX8 reporter: inactive; TRPM1 prom inh: 88; EBV LMP1 NFkB: inactive; EWS-Fli inh: inactive; LGR2 inh: inactive

What do the screens show for `O=C(Cc1cccnc1)N1CCCCN2[C@@H](CO)[C@@H](c3ccc(C#CC4CC4)cc3)[C@@H]2C1`?
PAX8 reporter: inactive; PGC1a acetyl inh: inactive; EWS-Fli inh: inactive

How did COc1ccc(Cc2nccc3cc(OC)c(OC)cc23)cc1OC do in these assays?
PAX8 reporter: inactive; TRPM1 prom inh: inactive; EBV LMP1 NFkB: inactive; EWS-Fli inh: inactive; LGR2 inh: inactive

How did C[n+]1c(-c2ccccc2)cc(CCCCc2cc(-c3ccccc3)[n+](C)c(-c3ccccc3)c2)cc1-c1ccccc1 do in these assays?
PAX8 reporter: 96; TRPM1 prom inh: inactive; EBV LMP1 NFkB: inactive; PGC1a acetyl inh: inactive; EWS-Fli inh: inactive; LGR2 inh: inactive

How did COC(=O)[C@@H]1[C@@H](CO)[C@@H]2Cn3c(ccc(-c4ccccc4F)c3=O)[C@H]1N2C(=O)C1CCC1 do in these assays?
EWS-Fli inh: inactive; LGR2 inh: inactive

How did C#CCOc1cc(C2C3=C(COC3=O)Nc3cc4c(cc32)OCO4)ccc1OC (stereo not drawn) do in these assays?
PAX8 reporter: inconclusive; TRPM1 prom inh: inactive; EBV LMP1 NFkB: inactive; EWS-Fli inh: 63; LGR2 inh: inactive

What do the screens show for `COC(=O)C1CN(C#N)N(c2ccc(Cl)cc2)C12c1ccccc1-c1ccccc12` (stereo not drawn)?
TRPM1 prom inh: 98; EBV LMP1 NFkB: inactive; PGC1a acetyl inh: inactive; LGR2 inh: 100

What do the screens show for `Cc1ccc(-c2cc(-c3ccccc3)cc(-c3ccccc3)[n+]2-c2ccc(C(=O)O)cc2)cc1`?
PAX8 reporter: inactive; TRPM1 prom inh: inactive; EBV LMP1 NFkB: inactive; PGC1a acetyl inh: inactive; EWS-Fli inh: inactive; LGR2 inh: inactive

How did CCCOC(=O)c1ccc(-[n+]2c(-c3ccccc3)cc(-c3ccccc3)cc2-c2ccccc2)cc1 do in these assays?
PAX8 reporter: 88; TRPM1 prom inh: 64; EBV LMP1 NFkB: inactive; PGC1a acetyl inh: inactive; EWS-Fli inh: 74; LGR2 inh: inactive

What do the screens show for `COCC(=O)N1[C@@H]2Cn3c(ccc(C4=CCCC4)c3=O)[C@H]1[C@@H](C(=O)OC)[C@@H]2CO`?
PAX8 reporter: inactive; PGC1a acetyl inh: inactive; EWS-Fli inh: inactive; LGR2 inh: inactive

Results for CC=Cc1ccc2n(c1=O)C[C@@H]1[C@@H](CO)[C@H](C(=O)OC)[C@H]2N1S(=O)(=O)c1cccc(C)c1 (mixture of isomers) ?
EWS-Fli inh: inactive; LGR2 inh: inactive
